PubChem BioAssay AID1159580 (chemical genetic matrix, 2015)
Values joined by “and” are separate entries in the source; they are usually repeats but may differ in a detail not shown here. Equal entries are not always repeated. Hit rate of the full screen: of about 5,500 compounds, about 2,000 (36%) were called active. Not shown: some 18% with an inconclusive outcome. No stated cut-off is given here; in the data, active means normalized growth mostly below about 0.91 (no sharp cut-off); inconclusive means no clear call, values can overlap the other calls; inactive means mostly above about 0.92. Some of the results follow.

Test: chemical genetic growth profiling, strain panel (AID 1159580);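 further: tested at 20 µM; growth read once vehicle control cultures reached saturation at 30 °C; 1 = growth at the plate median or of vehicle wells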
Settings: S. cerevisiae deletion strains, growth OD

Measured: normalized growth

C=C1CC[C@H](O)C/C1=C/C=C1\CCC[C@]2(C)C([C@H](C)/C=C/[C@H](C)C(C)C)CC[C@@H]12 (stereo not given in full)
inactive: locus YAL013W, strain DEP1, stronger effect = lower value 0.977 | locus YAL021C, strain ccr4, stronger effect = lower value 1.05 | locus YAL026C, strain drs2, stronger effect = lower value 1 | locus YAL030W, strain snc1, stronger effect = lower value 1.02 | locus YBL061C, strain skt5, stronger effect = lower value 1.02 | locus YBR009C, strain hhf1, stronger effect = lower value 0.991 | locus YBR021W, strain FUR4, stronger effect = lower value 1.04 | locus YBR023C, strain chs3, stronger effect = lower value 0.998 | locus YBR171W, strain sec66, stronger effect = lower value 1.01 | locus YBR229C, strain ROT2, stronger effect = lower value 0.944 | locus YBR231C, strain swc5, stronger effect = lower value 0.995 | locus YBR279W, strain paf1, stronger effect = lower value 1.01 | locus YCL011C, strain gbp2, stronger effect = lower value 1.02 | locus YCL016C, strain dcc1, stronger effect = lower value 0.995 | locus YCL029C, strain bik1, stronger effect = lower value 0.968 | locus YCL069W, strain vba3, stronger effect = lower value 1.01 | locus YCR088W, strain abp1, stronger effect = lower value 1.03 | locus YDL005C, strain med2, stronger effect = lower value 1 | locus YDL035C, strain GPR1, stronger effect = lower value 0.929 | locus YDL040C, strain nat1, stronger effect = lower value 1.02 | locus YDL074C, strain BRE1, stronger effect = lower value 0.961 | locus YDL101C, strain DUN1, stronger effect = lower value 0.976 | locus YDL185W, strain tfp1, stronger effect = lower value 0.981 | locus YDL192W, strain arf1, stronger effect = lower value 0.976 | locus YDR001C, strain nth1, stronger effect = lower value 1.03 | locus YDR069C, strain doa4, stronger effect = lower value 1.03 | locus YDR101C, strain arx1, stronger effect = lower value 0.948 | locus YDR137W, strain rgp1, stronger effect = lower value 0.939 | locus YDR150W, strain NUM1, stronger effect = lower value 0.977 | locus YDR159W, strain sac3, stronger effect = lower value 1.02 | locus YDR162C, strain NBP2, stronger effect = lower value 0.863 | locus YDR195W, strain ref2 1.03 | locus YDR297W, strain sur2, stronger effect = lower value 1.01 | locus YDR318W, strain mcm21, stronger effect = lower value 0.98 | locus YDR334W, strain swr1, stronger effect = lower value 1.03 | locus YDR335W, strain msn5, stronger effect = lower value 1.03 | locus YDR388W, stronger effect = lower value 0.977 | locus YDR392W, strain spt3, stronger effect = lower value 0.911 | locus YDR502C, strain sam2, stronger effect = lower value 0.998 | locus YEL003W, strain gim4, stronger effect = lower value 1.03 | locus YEL037C, strain rad23, stronger effect = lower value 1.01 | locus YEL061C, strain CIN8 (second series), stronger effect = lower value 1.03 | locus YEL061C, strain CIN8, stronger effect = lower value 0.982 | locus YER015W, strain faa2, stronger effect = lower value 1.01 | locus YER016W, strain bim1, stronger effect = lower value 1.02 | locus YER110C, stronger effect = lower value 0.977 | locus YER111C, strain swi4, stronger effect = lower value 0.996 | locus YER155C, strain BEM2 (second series), stronger effect = lower value 1.06 | locus YER155C, strain BEM2, stronger effect = lower value 0.997 | locus YER167W, strain BCK2, stronger effect = lower value 0.999 | locus YFR010W, strain ubp6, stronger effect = lower value 1.02 | locus YGL078C, strain dbp3, stronger effect = lower value 0.972 | locus YGL086W, strain mad1, stronger effect = lower value 0.958 | locus YGL167C, strain pmr1, stronger effect = lower value 1.03 | locus YGL173C, strain kem1, stronger effect = lower value 1.04 | locus YGL227W, strain vid30, stronger effect = lower value 1.01 | locus YGL240W, strain doc1, stronger effect = lower value 1.03 | locus YGL248W, strain PDE1, stronger effect = lower value 0.978 | locus YGL253W, strain hxk2, stronger effect = lower value 0.989 | locus YGR078C, strain PAC10, stronger effect = lower value 0.974 | locus YGR135W, strain pre9, stronger effect = lower value 1.03 | locus YGR252W, strain gcn5, stronger effect = lower value 1.08 | locus YHR013C, strain ard1, stronger effect = lower value 1.07 | locus YHR027C, strain rpn1, stronger effect = lower value 1.03 | locus YHR030C, strain SLT2, stronger effect = lower value 0.998 and 0.979 | locus YHR079C, strain IRE1 (second series), stronger effect = lower value 0.964 | locus YHR079C, strain IRE1, stronger effect = lower value 0.997 | locus YHR094C, strain hxt1, stronger effect = lower value 0.978 | locus YHR129C, strain ARP1, stronger effect = lower value 0.988 | locus YHR142W, strain chs7, stronger effect = lower value 1 | locus YHR200W, strain rpn10, stronger effect = lower value 0.981 | locus YIL066C, strain RNR3, stronger effect = lower value 0.968 | locus YIL073C, strain SPO22, stronger effect = lower value 0.994 | locus YIL125W, strain kgd1, stronger effect = lower value 0.98 | locus YIR030C, strain dcg1, stronger effect = lower value 0.984 | locus YJL092W, strain hpr5, stronger effect = lower value 1.02 | locus YJL095W, strain BCK1 (second series), stronger effect = lower value 1.02 | locus YJL095W, strain BCK1, stronger effect = lower value 0.959 and 1 | locus YJL115W, strain asf1, stronger effect = lower value 1.02 | locus YJL129C, strain trk1, stronger effect = lower value 1.02 | locus YJL134W, strain LCB3, stronger effect = lower value 0.982 | locus YJL154C, strain vps35, stronger effect = lower value 1.03 | locus YJL164C, strain tpk1, stronger effect = lower value 1.01 | locus YJL166W, strain qcr8, stronger effect = lower value 1 | locus YJL168C, strain set2, stronger effect = lower value 0.991 | locus YJL187C, strain SWE1 (second series), stronger effect = lower value 0.965 | locus YJR043C, strain POL32, stronger effect = lower value 0.956 | locus YJR066W, strain TOR1, stronger effect = lower value 0.891 | locus YJR075W, strain HOC1, stronger effect = lower value 0.979 | locus YKL009W, strain mrt4, stronger effect = lower value 0.935 | locus YKL068W, stronger effect = lower value 0.994 | locus YKL085W, strain MDH1 (second series), stronger effect = lower value 0.993 | locus YKL085W, strain MDH1, stronger effect = lower value 0.993 | locus YKL160W, strain elf1, stronger effect = lower value 1.01 | locus YKR001C, strain vps1, stronger effect = lower value 0.949 | locus YKR026C, strain gcn3, stronger effect = lower value 1.02 | locus YKR091W, strain srl3, stronger effect = lower value 1.01 | locus YLL001W, strain dnm1, stronger effect = lower value 1.02 | locus YLL026W, stronger effect = lower value 1.01 | locus YLL041C, strain sdh2, stronger effect = lower value 1.03 | locus YLR027C, strain aat2, stronger effect = lower value 1.01 | locus YLR039C, strain RIC1, stronger effect = lower value 0.777 | locus YLR058C, strain SHM2, stronger effect = lower value 0.978 | locus YLR102C, strain apc9, stronger effect = lower value 0.991 | locus YLR113W, strain HOG1, stronger effect = lower value 1.02 | locus YLR221C, strain rsa3, stronger effect = lower value 1.02 | locus YLR258W, strain gsy2, stronger effect = lower value 1.01 | locus YLR262C, strain YPT6 (second series), stronger effect = lower value 0.907 | locus YLR262C, strain YPT6, stronger effect = lower value 0.758 | locus YLR268W, strain sec22, stronger effect = lower value 0.937 | locus YLR320W, strain mms22, stronger effect = lower value 0.987 | locus YLR330W, strain CHS5, stronger effect = lower value 0.984 | locus YLR342W, strain FKS1 (second series), stronger effect = lower value 0.991 | locus YLR342W, strain FKS1, stronger effect = lower value 1.01 | locus YLR357W, strain rsc2, stronger effect = lower value 1.05 | locus YLR370C, strain arc18, stronger effect = lower value 1.04 | locus YLR371W, strain rom2, stronger effect = lower value 1.01 | locus YLR384C, strain iki3, stronger effect = lower value 1.02 | locus YLR418C, strain cdc73, stronger effect = lower value 0.985 | locus YML016C, strain PPZ1, stronger effect = lower value 0.984 | locus YML032C, strain rad52, stronger effect = lower value 0.979 | locus YML120C, strain ndi1, stronger effect = lower value 1.03 | locus YML124C, strain tub3, stronger effect = lower value 0.985 | locus YMR058W, strain fet3, stronger effect = lower value 1 | locus YMR078C, strain ctf18, stronger effect = lower value 0.984 | locus YMR125W, strain sto1, stronger effect = lower value 1.02 | locus YMR129W, stronger effect = lower value 1.02 | locus YMR205C, strain PFK2, stronger effect = lower value 1.02 | locus YMR223W, strain ubp8, stronger effect = lower value 1.01 | locus YMR231W, strain pep5, stronger effect = lower value 1 | locus YMR263W, strain SAP30, stronger effect = lower value 0.976 | locus YMR307W, strain GAS1, stronger effect = lower value 0.923 | locus YNL067W, strain RPL9B, stronger effect = lower value 0.982 | locus YNL071W, strain lat1, stronger effect = lower value 0.983 | locus YNL183C, strain NPR1, stronger effect = lower value 0.98 | locus YNL209W, strain ssb2, stronger effect = lower value 1.01 | locus YNL233W, strain BNI4, stronger effect = lower value 0.993 | locus YNL248C, strain rpa49, stronger effect = lower value 1.02 | locus YNL250W, strain rad50, stronger effect = lower value 0.993 | locus YNL271C, strain bni1, stronger effect = lower value 0.967 | locus YNL298W, strain CLA4, stronger effect = lower value 0.969 | locus YNL307C, strain MCK1, stronger effect = lower value 0.989 | locus YNL322C, strain KRE1 (second series), stronger effect = lower value 1.03 | locus YNL322C, strain KRE1, stronger effect = lower value 0.999 | locus YNR049C, strain mso1, stronger effect = lower value 1.02 | locus YNR052C, strain pop2, stronger effect = lower value 0.981 | locus YOL006C, strain TOP1, stronger effect = lower value 0.967 | locus YOL012C, strain htz1 1.45 | locus YOL147C, strain pex11, stronger effect = lower value 0.993 | locus YOR001W, strain rrp6, stronger effect = lower value 1 | locus YOR061W, strain CKA2, stronger effect = lower value 0.953 | locus YOR069W, strain VPS5, stronger effect = lower value 0.98 | locus YOR070C, strain gyp1, stronger effect = lower value 1.01 | locus YOR080W, strain dia2, stronger effect = lower value 1.01 | locus YOR083W, strain WHI5, stronger effect = lower value 0.985 | locus YOR106W, strain vam3, stronger effect = lower value 1.04 | locus YOR136W, strain idh2, stronger effect = lower value 0.981 | locus YOR144C, strain elg1, stronger effect = lower value 0.989 | locus YOR184W, strain ser1, stronger effect = lower value 0.939 | locus YOR231W, strain MKK1, stronger effect = lower value 1.02 | locus YOR265W, strain rbl2, stronger effect = lower value 1.01 | locus YOR270C, strain vph1, stronger effect = lower value 0.873 | locus YOR290C, strain snf2, stronger effect = lower value 1.02 | locus YOR316C, strain cot1, stronger effect = lower value 0.978 | locus YPL051W, strain arl3, stronger effect = lower value 1.01 | locus YPL055C, strain LGE1, stronger effect = lower value 1.01 | locus YPL078C, strain atp4, stronger effect = lower value 1.01 | locus YPL106C, strain sse1, stronger effect = lower value 1.09 | locus YPL240C, strain hsp82, stronger effect = lower value 1.01 | locus YPL256C, strain CLN2, stronger effect = lower value 1.01 | locus YPR119W, strain clb2, stronger effect = lower value 0.982 | locus YPR141C, strain kar3, stronger effect = lower value 0.981 | locus YPR163C, strain tif3, stronger effect = lower value 0.992 | locus YPR167C, strain met16, stronger effect = lower value 0.985 | strain wtn01, stronger effect = lower value 0.981
